Measurements: PubChem BioAssay
Active and inactive are the calls of the source.

Columns and labels:
[1] = test system: Human papillomavirus type 1a protein E7 (residues 44-93); assay: small molecules binding HPV E7 44-93 – biochemical, small-molecule microarray, residues 44-93, 635 nm fluorescence, primary screen (AID 1108); details: fluorescence 635 nm, higher = more signal;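 further: E7 fragment applied at 1 µg/mL in TBST for 1 h at 4 C; score combines spot fluorescence with its signal to noise ratio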
[2] = hepatitis C replication reporter changes, two-sided – Huh7 cells, luciferase reporter, HCV replication inhibitor project, primary screen (AID 1109); details: Huh7 HCV replicon luciferase reporter, 48 h; higher = more signal;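 further: huh7 hepatoma cells harbouring a luciferase neomycin HCV replicon reporter; luciferase luminescence as measure of HCV replicon replication; test concentration not given here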
[3] = biological target: Left-right determination factor 2 (Homo sapiens) (UniProt O00292); assay: small molecules binding LEFTY2 protein – biochemical, small-molecule microarray, 635 nm fluorescence scan, primary screen (AID 1110); details: higher = more signal
[4] = biological target: Calmodulin-1 (Homo sapiens) (UniProt P0DP23); assay: small molecules binding calmodulin-1 with EGTA – biochemical, small-molecule microarray, Cy5-labelled CALM1, profiling panel (AID 1111); details: Cy5-CALM1 binding fluorescence, higher = more signal;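 further: labelled calmodulin applied in Tris saline Tween buffer holding calcium plus EGTA and DTT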
[5] = biological target: Calmodulin-1 (Homo sapiens) (UniProt P0DP23); assay: small molecules binding Ca-loaded calmodulin-1 – biochemical, small-molecule microarray, Cy5-labelled CALM1, plus calcium, artefact control for SMM control-protein annotation, profiling panel (AID 1112); details: Cy5-CALM1 binding fluorescence, higher = more signal;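 further: score merges spot fluorescence with signal to noise from triplicate slides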
[6] = probe aWnt5a binding to arrayed compounds – biochemical, biotinylated probe, 635/667 nm fluorescence, primary screen (AID 1113); details: small-molecule microarray, higher = more signal;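 further: score merges 667 nm fluorescence intensity with signal-to-noise per printed feature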
[7] = probe aShh binding to arrayed compounds – biochemical, biotinylated probe, 635/667 nm fluorescence, primary screen (AID 1114); details: small-molecule microarray, higher = more signal;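 further: probe is biotin-labelled aShh protein from a stem cell growth factor screen; measures binding of labelled protein to compounds printed on the slide; score merges feature fluorescence at 667 nm with signal-to-noise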
[8] = probe aNog binding to arrayed compounds – biochemical, biotinylated probe, 635/667 nm fluorescence, primary screen (AID 1115); details: small-molecule microarray, higher = more signal;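 further: probe is biotinylated aNog protein used at 0.15 µg/mL for 1 h at 4 C; z-score combines 667 nm fluorescence of each spot with its signal to noise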
[9] = biological target: Torsin-1A-interacting protein 1 (Homo sapiens) (UniProt Q5JTV8); assay: compound microarray binding of lysate hLAP1 – cell lysate, small-molecule microarray, COS7 lysate, 635/667 nm fluorescence, primary screen (AID 1116); details: 635 nm fluorescence, higher = more signal
[10] = biological target: Alpha-bungarotoxin (Bungarus multicinctus) (UniProt P60615); assay: compounds binding labelled alpha-BTX control protein – biochemical, small-molecule microarray, Alexa647 label, 635/667 nm fluorescence, artefact control for SMM control protein annotation, profiling panel (AID 1117); details: alpha-BTX-A647 binding fluorescence, higher = more signal
[11] = biological target: Albumin (Bos taurus) (UniProt P02769); assay: compounds binding labelled BSA control protein – biochemical, small-molecule microarray, Alexa647 label, 635/667 nm fluorescence, artefact control for SMM control protein annotation, profiling panel (AID 1118); details: BSA-A647 binding, fluorescence 635 nm, higher = more signal;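 further: score merges 667 nm emission intensity and signal-to-noise per printed compound spot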
[12] = probe aXIP binding to arrayed compounds – biochemical, NeuroSMM set, 635/667 nm fluorescence, primary screen (AID 1119); details: small-molecule microarray, higher = more signal, called active from +8 up or from −8 down;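 further: probe is the protein aXip251-270 applied at 1 µg/mL to compound-printed slides; binding of probe to printed compounds measured as 667 nm fluorescence plus signal to noise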
[13] = probe aNOTCH3 binding on compound microarray – biochemical, small-molecule microarray, 635/667 nm fluorescence, primary screen (AID 1120); details: higher = more signal;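 further: probe is a biotin-tagged antibody raised against NOTCH3 rather than NOTCH3 protein; score merges spot fluorescence near 667 nm with spot signal to noise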
[14] = probe aNOTCH2 binding on compound microarray – biochemical, small-molecule microarray, 635/667 nm fluorescence, primary screen (AID 1121); details: higher = more signal;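 further: score merges feature fluorescence read at 667 nm with its signal to noise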
[15] = biological target: Carbonic anhydrase 2 (Homo sapiens) (UniProt P00918); assay: compounds binding carbonic anhydrase 2 – biochemical, small-molecule microarray, Alexa647-labelled CAII, profiling panel (AID 1122); details: CAII-A647 binding fluorescence, higher = more signal
[16] = COS7 lysate on small-molecule microarray, probe aHis, 635 nm (AID 1123); details: COS7 cell lysate, fluorescence, higher = more signal;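 further: z-score combines 667nm fluorescence intensity with signal-to-noise per printed compound spot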
[17] = probe aLAP1 signal on lysate-treated microarray – cell lysate, small-molecule microarray, COS7 lysate, primary screen (AID 1124); details: probe aLAP1, fluorescence, higher = more signal;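 further: lysate comes from COS7 cells expressing LAP1 and is applied at 0.3 µg/mL; score merges spot fluorescence near 667 nm with signal-to-noise over triplicate slides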
[18] = test system: Sam68 (KHDRBS1); assay: compounds binding KHDRBS1 protein – biochemical, small-molecule microarray, 635 nm fluorescence, primary screen (AID 1125); details: higher = more signal;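 further: score merges 667 nm channel intensity with signal to noise over triplicate slides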
[19] = test system: Chordin-like protein 2 (CHRDL2); assay: compounds binding chordin-like 2 – biochemical, small-molecule microarray, 635 nm fluorescence, primary screen (AID 1126); details: fluorescence 635 nm, higher = more signal;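 further: printed compound slides probed with Chrdl2 protein at 4 µg/mL for 1 h at 4 C; score merges 667 nm emission intensity with signal to noise over three replicate slides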
[20] = biological target: Concanavalin-A (Canavalia ensiformis) (UniProt P02866); assay: compounds binding concanavalin A lectin – biochemical, small-molecule microarray, Alexa647 label, 635 nm, artefact control for SMM control protein annotation, primary screen (AID 1127); details: ConA-A647 binding fluorescence, higher = more signal;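 further: z combines 667 nm emission intensity with signal-to-noise across three replicate slides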
Sequence of Concanavalin-A (Canavalia ensiformis) (P02866 whole entry, looked up): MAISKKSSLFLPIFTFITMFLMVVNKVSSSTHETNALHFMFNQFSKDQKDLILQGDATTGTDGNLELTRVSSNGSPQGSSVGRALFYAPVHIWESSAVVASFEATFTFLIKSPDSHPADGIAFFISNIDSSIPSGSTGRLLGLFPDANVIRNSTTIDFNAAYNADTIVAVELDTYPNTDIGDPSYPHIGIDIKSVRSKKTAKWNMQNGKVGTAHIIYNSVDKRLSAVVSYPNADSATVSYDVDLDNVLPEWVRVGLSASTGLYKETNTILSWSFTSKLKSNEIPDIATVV

Sequence of Torsin-1A-interacting protein 1 (Homo sapiens) (Q5JTV8 whole entry, looked up): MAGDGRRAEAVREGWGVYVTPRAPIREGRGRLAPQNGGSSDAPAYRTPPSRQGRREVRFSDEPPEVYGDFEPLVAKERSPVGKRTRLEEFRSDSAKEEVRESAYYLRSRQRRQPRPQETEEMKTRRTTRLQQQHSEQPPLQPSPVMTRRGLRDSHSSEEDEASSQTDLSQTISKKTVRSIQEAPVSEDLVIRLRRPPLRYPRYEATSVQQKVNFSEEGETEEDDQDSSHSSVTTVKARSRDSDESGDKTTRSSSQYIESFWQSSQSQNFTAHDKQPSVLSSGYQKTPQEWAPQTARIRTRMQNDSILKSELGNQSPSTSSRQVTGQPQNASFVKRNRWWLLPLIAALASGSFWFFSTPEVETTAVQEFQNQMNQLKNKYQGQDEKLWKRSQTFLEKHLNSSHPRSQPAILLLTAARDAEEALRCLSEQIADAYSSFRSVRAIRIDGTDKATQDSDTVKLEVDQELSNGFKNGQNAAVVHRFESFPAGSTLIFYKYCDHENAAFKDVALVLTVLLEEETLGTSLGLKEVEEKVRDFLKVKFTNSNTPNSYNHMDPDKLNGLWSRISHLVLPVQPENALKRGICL
Sequence of Alpha-bungarotoxin (Bungarus multicinctus) (P60615 whole entry, looked up): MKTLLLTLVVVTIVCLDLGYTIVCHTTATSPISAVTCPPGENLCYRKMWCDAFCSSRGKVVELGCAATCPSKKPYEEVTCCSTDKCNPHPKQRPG
Sequence of Albumin (Bos taurus) (P02769 whole entry, looked up): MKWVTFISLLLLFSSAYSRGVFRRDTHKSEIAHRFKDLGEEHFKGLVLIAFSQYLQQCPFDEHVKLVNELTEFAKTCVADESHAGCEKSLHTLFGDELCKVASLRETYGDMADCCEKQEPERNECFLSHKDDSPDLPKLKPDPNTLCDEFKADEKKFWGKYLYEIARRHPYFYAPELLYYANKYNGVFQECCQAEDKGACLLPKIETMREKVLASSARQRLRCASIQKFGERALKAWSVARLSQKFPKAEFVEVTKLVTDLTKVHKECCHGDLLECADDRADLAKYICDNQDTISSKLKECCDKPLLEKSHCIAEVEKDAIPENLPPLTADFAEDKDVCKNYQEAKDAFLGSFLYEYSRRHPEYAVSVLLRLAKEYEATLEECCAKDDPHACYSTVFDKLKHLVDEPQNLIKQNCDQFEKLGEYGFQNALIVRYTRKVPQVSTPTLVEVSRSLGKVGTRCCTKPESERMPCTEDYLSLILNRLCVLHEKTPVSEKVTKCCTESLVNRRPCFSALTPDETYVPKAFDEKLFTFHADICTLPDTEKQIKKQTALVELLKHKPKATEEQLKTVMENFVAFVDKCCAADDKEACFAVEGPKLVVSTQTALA
Sequence of Left-right determination factor 2 (Homo sapiens) (O00292 whole entry, looked up): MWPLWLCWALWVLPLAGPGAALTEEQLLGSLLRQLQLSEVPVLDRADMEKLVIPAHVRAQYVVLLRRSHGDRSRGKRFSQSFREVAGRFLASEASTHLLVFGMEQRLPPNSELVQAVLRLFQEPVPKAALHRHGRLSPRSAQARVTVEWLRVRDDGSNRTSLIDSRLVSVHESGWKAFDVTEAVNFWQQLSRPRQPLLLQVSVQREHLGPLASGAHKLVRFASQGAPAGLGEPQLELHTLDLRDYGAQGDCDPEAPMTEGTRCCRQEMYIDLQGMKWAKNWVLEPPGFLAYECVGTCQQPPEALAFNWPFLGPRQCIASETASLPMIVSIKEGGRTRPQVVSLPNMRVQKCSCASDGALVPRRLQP

| Structure (SMILES) | composite z-score [1] | z-score [2] | composite z-score [3] | composite z-score [4] | composite z-score [5] | composite z-score [6] | composite z-score [7] | composite z-score [8] | composite z-score [9] | composite z-score [10] | composite z-score [11] | composite Z-score [12] | composite z-score [13] | composite z-score [14] | composite z-score [15] | composite z-score [16] | composite z-score [17] | composite z-score [18] | composite z-score [19] | composite z-score [20] |
| --- | --- | --- | --- | --- | --- | --- | --- | --- | --- | --- | --- | --- | --- | --- | --- | --- | --- | --- | --- | --- |
| CO[C@H]1O[C@H](CO)[C@@H](OC(=O)Nc2ccc3c(c2)OCO3)[C@H](OC(=O)Nc2ccccc2)[C@H]1OC(=O)Nc1ccccc1 | 1.5 | -3.44 | 0.0544 | 1.36 | -0.905 | -0.0519 | 0.275 | 0.909 | 1.47 | 1.74 | -0.21 | 0.118 (inactive) | 0.0773 | -0.102 | 0.406 | 2.04 | 0.637 | 1.19 | 0.261 | 0.143 |
| CC(C)C(=C=CC[C@H](O)c1ccccc1OCCO)C[C@H](O)c1ccccn1 | 0.143 | -0.493 | 0.64 | -0.227 | -0.253 | -0.0607 | -0.2 | 0.381 | 0.94 | 1.38 | 0.161 | 0.41 (inactive) | 0.395 | -0.0488 | 0.632 | 0.559 | 1.61 | 0.861 | -0.161 | -0.0625 |
| CC(C)(C)OC(=O)CC[C@]1(C(=O)N2CCCCC2)N=C(c2ccc(OCCCO)cc2)O[C@H]1c1ccccc1N=[N+]=[N-] | 1.43 | 0.6 | 0.376 | 2.25 | 1.38 | 0.152 | -0.385 | 0.207 | 1.47 | 0.823 | 0.657 | 2.33 (inactive) | 0.128 | -0.0391 | 0.528 | 2.05 | -0.0995 | 1.25 | -0.292 | 1.19 |
| COCCOC(=O)N1C(=O)[C@@]2(c3ccccc31)[C@H](C(=O)NC[C@H](O)c1ccccc1)[C@H]1C(=O)O[C@H](c3ccccc3)[C@H](c3ccccc3)N1[C@@H]2c1ccc(OCCO)cc1 | 1.11 | -1.33 | 0.965 | 0.932 | -0.373 | -0.0263 | 0.0723 | -0.466 | 1.13 | 0.247 | 0.605 | -0.404 (inactive) | 0.267 | -0.0959 | 0.492 | 1.53 | -0.0994 | 1.3 | 1.22 | 1.12 |
| CCOC(=O)C1=CCC(C(C)(C)C)N(S(=O)(=O)c2ccc(C)cc2)C1 (stereo not given) | 1.46 | -2.59 | 1.37 | 0.898 | 0.197 | 0.0561 | -0.532 | 0.562 | 0.944 | 1.5 | 0.815 | -0.427 (inactive) | 0.34 | -0.0196 | 0.623 | 2.45 | 0.368 | 1.32 | 0.825 | 1.1 |
| COc1ccc(C(=O)Nc2cccc(CN3C(=O)[C@@]4(O[C@@H](CCn5cc(CCO)nn5)[C@H]([Si](C)(C)c5ccc(OC)cc5)[C@H]4C)c4ccccc43)c2)cc1 | 1.37 | -5.15 | 0.714 | 0.468 | 0.308 | -0.0403 | 0.13 | 0.153 | 0.602 | 1.6 | -0.194 | 1.4 (inactive) | 0.149 | -0.084 | 0.411 | 0.733 | -0.046 | 1.3 | 1.05 | 1.08 |
| CCCC[C@H]1OB(O)C[C@H]2C1=C(C)C[C@H]1C(=O)N(Cc3ccccc3)C(=O)[C@H]12 | 0.152 | 0.885 | 0.369 | 0.229 | -0.326 | 0.0017 | -0.0396 | -0.351 | -0.254 | -0.277 | 0.067 | 0.252 (inactive) | -0.0613 | -0.126 | 0.38 | 0.257 | -0.361 | 0.663 | 0.472 | 0.546 |
| COC(=O)C[C@@H]1C[C@H](C)[C@]2(O1)C(=O)N(Cc1ccccc1)c1ccc(NC(C)=O)cc12 | -0.654 | -0.249 | 0.266 | -0.595 | -0.324 | -0.311 | -0.543 | 0.0034 | 0.458 | -0.194 | -0.211 | -0.209 (inactive) | -0.116 | -0.185 | -0.153 | 0.117 | -0.0791 | -0.506 | 0.343 | 0.0104 |
| COc1c(C)cc(-c2cc3c(c(-c4ccc(Oc5ccccc5)cc4)n2)[Si](C(C)C)(C(C)C)OC3)cc1C | -0.0076 | -0.382 | -0.0065 | 0.354 | 0.777 | -0.0721 | -0.138 | -0.111 | -0.0839 | 0.327 | -0.237 | -0.591 (inactive) | 0.0208 | 0.0016 | -0.229 | -0.202 | 0.151 | -1.07 | -0.206 | -0.52 |
| NC(=O)NCC#Cc1ccc2c(c1)[C@]1(C(=O)N2)[C@H](C(=O)NC[C@H](O)c2ccccc2)[C@H]2C(=O)O[C@H](c3ccccc3)[C@H](c3ccccc3)N2[C@@H]1c1ccc(O)cc1 | 1.38 | -0.257 | 0.691 | 2 | 0.916 | 0.551 | 0.456 | 0.921 | 1.45 | 2.19 | 0.496 | 0.58 (inactive) | 0.51 | 0.159 | 0.501 | 2.15 | 0.743 | 0.998 | 0.395 | 1.13 |
| Cc1cc(C)c(C(O)C2C=CC3C(=O)N(C)C(=O)C3N2Nc2ccccc2)c(C)c1 (stereo not given) | -0.7 | 0.228 | 0.627 | 1.16 | -0.0299 | 0.881 | 0.365 | 1.45 | 1.23 | 0.821 | 0.72 | 2.43 (inactive) | 1.35 | 0.818 | 0.784 | 1.2 | 0.781 | 0.485 | 0.452 | 0.143 |
